# Measurements: the supplement of paper PMC8975748
# Structures can show the parent of a compound that is named as a salt. ± gives the standard deviation of the averaged measurements.
# System: Saccharomyces cerevisiae BY4741 SeMeCo community
# Assay: mean cell size (pixel area) (pixels); higher = larger cells
# Conditions: 10 µM; 24 h; SM minimal medium
# In short: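 Drug was acoustically predosed into 384-well plates to a final 10 µM in SM medium, and each well received 70 µl of Saccharomyces cerevisiae BY4741 diluted to OD600 = 0.3 from an overnight preculture at OD600 = 1.0. This four-plasmid fluorescent community carries one fluorescent marker per plasmid, and each plasmid complements one auxotrophy. After 24 h, the cells were fixed with paraformaldehyde and imaged by automated confocal microscopy, and Harmony analysis yielded mean cell pixel area per well. Each value is averaged over 3 replicates. Same SeMeCo high-content imaging drug screen: Selleck FDA-approved drugs at 10 µM, 24 h in SM medium, 384-well plates, 3 replicates.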
row,Compound,mean cell size
1,CO[C@H]1O[C@@H]2O[C@@]3(C)CC[C@H]4[C@H](C)CC[C@@H]([C@H]1C)[C@@]24OO3 [Artemether],12.05 ± 0.027
2,CC(=O)[C@@]1(O)CC[C@H]2[C@@H]3CCC4=CC(=O)CCC4=C3[C@@H](c3ccc(N(C)C)cc3)C[C@@]21C [Ulipristal],12.3 ± 0.16
3,CNS(=O)(=O)Cc1ccc2[nH]cc(CCN(C)C)c2c1 [Sumatriptan Succinate],12.34 ± 0.1
4,CN(C)[C@@H]1C(O)=C(C(N)=O)C(=O)[C@@]2(O)C(O)=C3C(=O)c4c(O)ccc(Cl)c4[C@@H](O)[C@H]3C[C@@H]12 [Demeclocycline HCl],12.5 ± 0.32
5,CN(C)[C@@H]1C(O)=C(C(N)=O)C(=O)[C@@]2(O)C(O)=C3C(=O)c4c(O)ccc(Cl)c4[C@@](C)(O)[C@H]3C[C@@H]12 [Chlortetracycline HCl],12.4 ± 0.2
6,O=C1C(O)=C([C@H]2CC[C@H](c3ccc(Cl)cc3)CC2)C(=O)c2ccccc21 [Atovaquone],12.39 ± 0.12
7,O=C1OC(CN2CCOCC2)CN1/N=C/c1ccc([N+](=O)[O-])o1 (configuration not stated) [Furaltadone HCl],12.75 ± 0.12
8,COc1ccc2c(c1)C(=O)N(CCc1ccc(S(=O)(=O)NC(=O)NC3CCCCC3)cc1)C(=O)C2(C)C [Gliquidone],12.5 ± 0.12
9,C[C@H]1c2cccc(O)c2C(=O)C2=C(O)[C@]3(O)C(=O)C(C(N)=O)=C(O)[C@@H](N(C)C)[C@@H]3[C@@H](O)[C@@H]21 [Doxycycline monohydrate],12.2 ± 0.19
10,CN(C)[C@@H]1C(O)=C(C(N)=O)C(=O)[C@@]2(O)C(O)=C3C(=O)c4c(O)cccc4[C@@](C)(O)[C@H]3[C@H](O)[C@@H]12 [Oxytetracycline (Terramycin)],12.87 ± 0.067
11,C[C@H]1c2cccc(O)c2C(=O)C2=C(O)[C@]3(O)C(=O)C(C(N)=O)=C(O)[C@@H](N(C)C)[C@@H]3[C@@H](O)[C@@H]21 [Doxycycline],12.1 ± 0.32
12,NCc1ccccc1CC(=O)N[C@@H]1C(=O)N2C(C(=O)O)=C(CSc3nnnn3CC(=O)O)CS[C@H]12 [Ceforanide],12.09 ± 0.042
13,CC(C)(C)[C@H]1CC[C@H](CC2=C(O)C(=O)c3ccccc3C2=O)CC1 [Buparvaquone],12.1 ± 0.18
14,C[C@@H](O)[C@H]1C(=O)N2C(C(=O)O)=C(S[C@@H]3CN[C@H](C(=O)N(C)C)C3)[C@H](C)[C@H]12 [Meropenem],12.4 ± 0.19
15,C=C1CC[C@@H]2[C@](C)(CO)[C@H](O)CC[C@@]2(C)[C@H]1C/C=C1\C=COC1=O [Dehydroandrographolide],12.37 ± 0.086
16,Cc1c(C)c2c(c(C)c1O)CC[C@@](C)(CCC[C@H](C)CCC[C@H](C)CCCC(C)C)O2 [Vitamin E],12.2 ± 0.22
17,O=C1CN(/N=C/c2ccc(-c3ccc([N+](=O)[O-])cc3)o2)C(=O)N1 [Dantrolene sodium],12.4 ± 0.18
